In PubChem BioAssay:

Experiment: compound binding in COS7 lysate, probe aLAP1, primary screen, cell lysate, small-molecule microarray (AID 1124);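 note: lysate comes from COS7 cells expressing LAP1 and is applied at 0.3 µg/mL; score merges spot fluorescence near 667 nm with signal-to-noise over triplicate slides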
Settings: probe aLAP1, fluorescence, higher = more signal
`COC(=O)[C@H](C)NC(=O)CCC1CC(OC(=O)NCCc2ccc(F)cc2)CC2(CCCC(COC(=O)NCCc3ccc(Cl)cc3)O2)O1` (stereo not given in full) showed a composite z-score of 0.0391.
In the case of `C=COC[C@H]1CN2[C@@H](CC[C@@H](C)[C@@H]2c2ccc(Br)cc2)C(=O)O1`, the composite z-score is reported as 0.446.
For `CN1C(=O)C2C=CC(C(O)c3ccc(Br)cc3)N(N(c3ccccc3)c3ccccc3)C2C1=O` (stereo not given), the composite z-score was -0.068.
`COC(=O)[C@H](C)NC(=O)[C@@H](C)CO` gave a composite z-score of 0.531.
With `O=C1[C@H]2[C@H]3[C@H](O)[C@H](O)CC(=NOCc4ccccc4)[C@@H]3CC[C@H]2C(=O)N1Cc1ccccc1` the composite z-score was -0.355.
Compound `CC(C)[C@@H](OCc1ccccc1)[C@H](C)C=NOC[C@@H](C)[C@H](OCc1ccccc1)C(C)C` has a composite z-score of -0.0427.
Work on `CCOC(=O)[C@H](Cc1ccccc1)NC(=O)CCC1CC(OC(=O)NCc2ccc3c(c2)OCO3)CC2(CCCC(COC(=O)NCC3CCCCC3)O2)O1` (stereo not given in full) yielded a composite z-score of -0.243.
In the case of `COC(=O)[C@@H]1CC[C@H](C)[C@@H](c2ccc(C)cc2)N1C(=O)c1ccc(C=NOC[C@@H](O)COCc2ccco2)cc1`, the composite z-score is reported as 0.171.
`Cc1cc2c(nc1C)CCCN2CC(O)CN1CCN(C)CC1` (stereo not given) gave a composite z-score of 0.289.
For `C=C(CCCC)C(=O)CC[C@@H](OC(C)=O)c1cccc(OCCO)c1`, the composite z-score was 0.953.
Compound `CCOC(=O)[C@H](Cc1ccccc1)NC(=O)CCC1CC(OC(=O)NCc2ccc3c(c2)OCO3)CC2(CCCC(COC(=O)NCC(c3ccccc3)c3ccccc3)O2)O1` (stereo not given in full) has a composite z-score of 0.0713.
Compound `C#CCCCON=C1C[C@@H](O)[C@@H](O)[C@@H]2[C@@H]3C(=O)N(c4cccc(Oc5ccccc5)c4)C(=O)[C@@H]3CC[C@@H]12` has a composite z-score of -0.164.
For `CC(C)CON=C1C[C@@H](O)[C@@H](O)[C@@H]2[C@@H]3C(=O)N(C[C@@H]4CCCO4)C(=O)[C@@H]3CC[C@H]12`, the composite z-score was -0.193.
`CCN1C(=O)[C@H]2[C@H]3[C@H](O)[C@H](O)CC(=NO[C@@H]4O[C@H](CO)[C@@H](O)[C@H](O)[C@H]4O)[C@@H]3CC[C@H]2C1=O` showed a composite z-score of -0.378.
Work on `COc1ccc(-c2ccc3c(n2)CCCN3CC(O)CN2CCCc3nc(C)c(C)cc32)cc1` (stereo not given) yielded a composite z-score of 0.677.
`CO[C@H]1O[C@H](CO)[C@@H](OC(=O)Nc2ccc3c(c2)OCO3)[C@H](OC(=O)Nc2ccccc2-c2ccccc2)[C@@H]1OC(=O)Nc1ccccc1-c1ccccc1` showed a composite z-score of 0.429.
`COC(=O)CC1OC1[C@H](C)[C@@H](OC)C(C)C` (stereo not given in full) gave a composite z-score of 0.229.
Work on `CO[C@@H]1COC(=O)CC=C[C@@H](C)[C@@H]2C=C[C@H](O)[C@@H](COC(=O)[C@H](C)NC(=O)CC=C[C@H]1C)O2` yielded a composite z-score of 1.27.
With `N#Cc1ccc(NN2C(C(O)c3cc(C(F)(F)F)cc(C(F)(F)F)c3)C=CC3C(=O)N(c4ccccc4)C(=O)C32)cc1` (stereo not given) the composite z-score was 0.557.
With `CCOC(=O)NN=C1C[C@@H](O)[C@@H](O)[C@@H]2[C@@H]3C(=O)N(C[C@@H]4CCCO4)C(=O)[C@@H]3CC[C@@H]12` the composite z-score was 0.649.
For `COCCOC(=O)N1C(=O)[C@@]2(c3cc(C#CC4(O)CCCCCC4)ccc31)[C@H](C(=O)N1CCN(c3ncccn3)CC1)[C@H]1C(=O)O[C@H](c3ccccc3)[C@H](c3ccccc3)N1[C@@H]2c1ccc(OCCO)cc1`, the composite z-score was 0.857.
`C=CC[C@]1(C(=O)NCc2ccccc2)N=C(c2ccc(OCCCO)cc2)O[C@H]1c1ccccc1` gave a composite z-score of 0.308.
For `COc1ccc(O[C@H]2C=C[C@@H](c3ccccc3)O[C@@H]2COC(=O)CCC(C)=NOC(C)CN2CCCCc3nc(C)c(C)cc32)cc1` (stereo not given in full), the composite z-score was -0.312.
With `CO[C@@H]1COC(=O)CC=C[C@@H](C)[C@@H]2C=C[C@@H](O)[C@@H](COC(=O)CC=C[C@H]1C)O2` the composite z-score was 0.156.
`CCOC(=O)[C@H](Cc1ccccc1)NC(=O)CCC1CC(OC(=O)NCCc2ccc(F)cc2)CC2(CCCC(COC(=O)NCC(c3ccccc3)c3ccccc3)O2)O1` (stereo not given in full) showed a composite z-score of 0.0435.
Work on `C[C@H]1CC[C@@H](C(=O)O)N[C@@H]1c1ccc(C#CCN(C)C)cc1` yielded a composite z-score of -0.0228.
With `O=C1NC(=O)C2C1C=CC(C(O)Cc1ccccc1)N2Nc1ccccn1` (stereo not given) the composite z-score was 0.12.
Compound `CCOC(=O)CCN1C(=O)[C@H]2[C@H]3[C@H](O)[C@H](O)CC(=NOC[C@@H](O)COCc4ccco4)[C@@H]3CC[C@H]2C1=O` has a composite z-score of 0.256.
`CC(C)(C)N1C(=O)[C@H]2[C@H]3[C@H](O)[C@H](O)CC(=NOCc4ccccc4)[C@@H]3CC[C@H]2C1=O` gave a composite z-score of 0.532.
Work on `COC(=O)[C@@]1(Cc2ccccc2)[C@H]2c3cc(C(=O)N4CCCC4)n(Cc4ccccn4)c3C[C@H]2CN1C(=O)c1ccccc1` yielded a composite z-score of 0.596.
